# Target: Nicotinamide N-methyltransferase (Homo sapiens) (UniProt P40261)
# Test: Confirmatory Screen for Target Class Profiling of Small Molecule Inhibitors of Methyltransferases (AID 1745852)
# Conditions: MTase-Glo luminescence, SAH detection, recombinant enzyme; measured here: NNMT max response; stronger effect = lower value
# Sequence of Nicotinamide N-methyltransferase (Homo sapiens) (P40261 whole entry, looked up): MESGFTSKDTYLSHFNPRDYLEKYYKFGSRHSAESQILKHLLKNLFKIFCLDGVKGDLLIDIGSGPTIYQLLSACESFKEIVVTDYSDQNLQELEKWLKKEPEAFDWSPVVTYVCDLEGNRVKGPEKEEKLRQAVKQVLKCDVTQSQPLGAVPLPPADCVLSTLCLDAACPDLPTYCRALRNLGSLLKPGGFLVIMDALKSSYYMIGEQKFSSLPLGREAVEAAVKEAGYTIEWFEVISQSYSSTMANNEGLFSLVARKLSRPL
row,Structure (SMILES),activity [%]
1,CC1=C(C(=O)OCc2ccccc2)C(c2ccc(-c3ccccc3)cc2)NC(=O)N1CCCCCC(=O)O (stereo not given),-35.4
2,C=C1C(=O)OC2C1CCC(=C)C1CC(OC(C)=O)C(=C)C12 (stereo not given),-9.15
3,CC(C)=CCC(O)/C(C)=C/CO[C@@H]1O[C@H](CO)[C@@H](O)[C@H](O)[C@H]1O (stereo not given in full),0
4,C=C[C@H]1[C@H](O[C@@H]2O[C@H](CO)[C@@H](O)[C@H](O)[C@H]2O)OC=C(C(=O)OC)[C@H]1C/C=C(/C=O)[C@@H]1C(C(=O)OC)=CO[C@@H](O[C@@H]2O[C@H](CO)[C@@H](O)[C@H](O)[C@H]2O)[C@@H]1C=C,0
5,CC1CCC2(CO)C(C(=O)O)=CCCC2C1(C)CCc1ccoc1 (stereo not given),1.37
6,Cc1cc(O)c(-c2ccc([C@@H](C)CN(C)C)cc2)c2c1[nH]c(=O)c1sccc12,-64.6
7,CN(C)C/C=C/C(=O)Nc1cccc(C(=O)Nc2cccc(Nc3ncc(Cl)c(-c4c[nH]c5ccccc45)n3)c2)c1,-56
8,Cc1cc(=O)oc2c(C=O)c(O)ccc12,-24
9,CC/C=C\CCO[C@@H]1O[C@H](CO)[C@@H](O)[C@H](O)[C@H]1O,1.9
10,O=C(/C=C/c1ccccc1)OC[C@]12O[C@H]1[C@@H](O)[C@@H]1C=CO[C@@H](O[C@@H]3O[C@H](CO)[C@@H](O)[C@H](O)[C@H]3O)[C@@H]12,-5.73
11,Cc1ccc([N+](=O)[O-])cc1S(=O)(=O)N(C)/N=C/c1cnc2ccc(Br)cn12,-33.8
12,C=C1C(=O)OC2/C=C(\CO)CC/C=C(\C=O)CC(OC(=O)CC(C)C)C12 (stereo not given),-4.38
13,COC(=O)C1=CO[C@@H](O[C@@H]2O[C@H](CO[C@@H]3O[C@H](COC(=O)/C=C/c4cc(OC)c(O)c(OC)c4)[C@@H](O)[C@H](O)[C@H]3O)[C@@H](O)[C@H](O)[C@H]2O)[C@@H]2C(CO)=CC[C@H]12,-1.52
14,C=C(C(=O)O)C1CC(O)C2(C)CCCC(=C)C2C1 (stereo not given),4.87
15,C=C[C@H]1[C@H](O[C@@H]2O[C@H](CO)[C@@H](O)[C@H](O)[C@H]2O)OC=C(C(=O)OC)[C@H]1CCOC(=O)c1cc(O)c(O)c(O)c1,0.422
16,CC1=C(CCC(C)O[C@@H]2O[C@H](CO)[C@@H](O)[C@H](O)[C@H]2O)C(C)(C)CCC1=O (stereo not given in full),-4.03
17,CCC(C)C(=O)OC1CC(O)C23C4OCC5(C(O)CC2C1(C)C(O)O4)C3C(=O)C(O)C1(C)C(O)(c2ccoc2)CC2OC251 (stereo not given),-4.23
18,CC1(C)CC[C@]2(C(=O)O[C@@H]3O[C@H](CO)[C@@H](O)[C@H](O)[C@H]3O)CC[C@]3(C)C(=CCC4[C@@]5(C)C[C@@H](O)[C@H](O)[C@@](C)(CO)C5CC[C@]43C)C2[C@@H]1O (stereo not given in full),-4
19,CCCCc1nc2cc(/C=C/C(=O)NO)ccc2n1CCN(CC)CC,-2.78
20,CC1=CC(=O)C2(OC3OC(C)C(O)C(OC(=O)/C=C/c4ccccc4)C3O)C=COC(OC3OC(CO)C(O)C(O)C3O)C12 (stereo not given),-1.08
21,Cc1nc([C@](C)(O)CO)sc1-c1cnc(N)c(O[C@H](C)c2cc(F)ccc2-n2nccn2)c1,-12.8
22,C=C1C(=O)O[C@@H]2/C=C(\C)C(=O)/C=C/[C@](C)(O)C[C@@H](OC(=O)C(C)C)[C@@H]12,-1.46
23,COc1cc2c(cc1OC)N1C(=O)C[C@]34C=CCN5CC[C@@H]2[C@@H](CC3)[C@]514,1.78
24,CC(O)(CC(=O)O)CC(=O)OCc1ccc(O[C@@H]2O[C@H](CO)[C@@H](O)[C@H](O)[C@H]2O)cc1 (stereo not given in full),1.65
25,CC1(C)[C@@H](O)CC[C@]2(C)[C@H]3CC=C4[C@@H]5C[C@](C)(C(=O)O)CC[C@]5(C)CC[C@@]4(C)[C@]3(C)CC[C@@H]12,-38.7

# Target: Phenylethanolamine N-methyltransferase (Homo sapiens) (UniProt P11086)
# Test: as above
# Conditions: MTase-Glo luminescence, SAH detection, recombinant enzyme; measured here: PNMT max response; stronger effect = lower value
# Sequence of Phenylethanolamine N-methyltransferase (Homo sapiens) (P11086 whole entry, looked up): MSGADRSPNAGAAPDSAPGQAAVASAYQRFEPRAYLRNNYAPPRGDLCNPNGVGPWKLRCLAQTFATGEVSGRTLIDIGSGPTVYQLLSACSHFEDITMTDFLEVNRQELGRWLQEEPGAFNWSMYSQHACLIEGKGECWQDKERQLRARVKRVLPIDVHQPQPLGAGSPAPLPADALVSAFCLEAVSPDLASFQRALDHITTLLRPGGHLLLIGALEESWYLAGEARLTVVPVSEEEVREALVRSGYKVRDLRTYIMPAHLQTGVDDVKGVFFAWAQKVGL
row,Structure (SMILES),activity [%]
1,CC1=C(C(=O)OCc2ccccc2)C(c2ccc(-c3ccccc3)cc2)NC(=O)N1CCCCCC(=O)O (stereo not given),2.18
2,C=C1C(=O)OC2C1CCC(=C)C1CC(OC(C)=O)C(=C)C12 (stereo not given),-8.53
3,CC(C)=CCC(O)/C(C)=C/CO[C@@H]1O[C@H](CO)[C@@H](O)[C@H](O)[C@H]1O (stereo not given in full),5.19
4,C=C[C@H]1[C@H](O[C@@H]2O[C@H](CO)[C@@H](O)[C@H](O)[C@H]2O)OC=C(C(=O)OC)[C@H]1C/C=C(/C=O)[C@@H]1C(C(=O)OC)=CO[C@@H](O[C@@H]2O[C@H](CO)[C@@H](O)[C@H](O)[C@H]2O)[C@@H]1C=C,4.52
5,CC1CCC2(CO)C(C(=O)O)=CCCC2C1(C)CCc1ccoc1 (stereo not given),1.68
6,Cc1cc(O)c(-c2ccc([C@@H](C)CN(C)C)cc2)c2c1[nH]c(=O)c1sccc12,-48.7
7,CN(C)C/C=C/C(=O)Nc1cccc(C(=O)Nc2cccc(Nc3ncc(Cl)c(-c4c[nH]c5ccccc45)n3)c2)c1,-9.06
8,Cc1cc(=O)oc2c(C=O)c(O)ccc12,-37.6
9,CC/C=C\CCO[C@@H]1O[C@H](CO)[C@@H](O)[C@H](O)[C@H]1O,0.287
10,O=C(/C=C/c1ccccc1)OC[C@]12O[C@H]1[C@@H](O)[C@@H]1C=CO[C@@H](O[C@@H]3O[C@H](CO)[C@@H](O)[C@H](O)[C@H]3O)[C@@H]12,-4.62
11,Cc1ccc([N+](=O)[O-])cc1S(=O)(=O)N(C)/N=C/c1cnc2ccc(Br)cn12,-16.6
12,C=C1C(=O)OC2/C=C(\CO)CC/C=C(\C=O)CC(OC(=O)CC(C)C)C12 (stereo not given),-2.45
13,COC(=O)C1=CO[C@@H](O[C@@H]2O[C@H](CO[C@@H]3O[C@H](COC(=O)/C=C/c4cc(OC)c(O)c(OC)c4)[C@@H](O)[C@H](O)[C@H]3O)[C@@H](O)[C@H](O)[C@H]2O)[C@@H]2C(CO)=CC[C@H]12,-1.68
14,C=C(C(=O)O)C1CC(O)C2(C)CCCC(=C)C2C1 (stereo not given),3.46
15,C=C[C@H]1[C@H](O[C@@H]2O[C@H](CO)[C@@H](O)[C@H](O)[C@H]2O)OC=C(C(=O)OC)[C@H]1CCOC(=O)c1cc(O)c(O)c(O)c1,-11.3
16,CC1=C(CCC(C)O[C@@H]2O[C@H](CO)[C@@H](O)[C@H](O)[C@H]2O)C(C)(C)CCC1=O (stereo not given in full),-0.201
17,CCC(C)C(=O)OC1CC(O)C23C4OCC5(C(O)CC2C1(C)C(O)O4)C3C(=O)C(O)C1(C)C(O)(c2ccoc2)CC2OC251 (stereo not given),-2.09
18,CC1(C)CC[C@]2(C(=O)O[C@@H]3O[C@H](CO)[C@@H](O)[C@H](O)[C@H]3O)CC[C@]3(C)C(=CCC4[C@@]5(C)C[C@@H](O)[C@H](O)[C@@](C)(CO)C5CC[C@]43C)C2[C@@H]1O (stereo not given in full),-1.38
19,CCCCc1nc2cc(/C=C/C(=O)NO)ccc2n1CCN(CC)CC,3.65
20,CC1=CC(=O)C2(OC3OC(C)C(O)C(OC(=O)/C=C/c4ccccc4)C3O)C=COC(OC3OC(CO)C(O)C(O)C3O)C12 (stereo not given),1.5
21,Cc1nc([C@](C)(O)CO)sc1-c1cnc(N)c(O[C@H](C)c2cc(F)ccc2-n2nccn2)c1,-10.9
22,C=C1C(=O)O[C@@H]2/C=C(\C)C(=O)/C=C/[C@](C)(O)C[C@@H](OC(=O)C(C)C)[C@@H]12,-0.934
23,COc1cc2c(cc1OC)N1C(=O)C[C@]34C=CCN5CC[C@@H]2[C@@H](CC3)[C@]514,3.88
24,CC(O)(CC(=O)O)CC(=O)OCc1ccc(O[C@@H]2O[C@H](CO)[C@@H](O)[C@H](O)[C@H]2O)cc1 (stereo not given in full),1.08
25,CC1(C)[C@@H](O)CC[C@]2(C)[C@H]3CC=C4[C@@H]5C[C@](C)(C(=O)O)CC[C@]5(C)CC[C@@]4(C)[C@]3(C)CC[C@@H]12,-42.7

# Reference: PubChem BioAssay (NCATS)
